Screens from PubChem.
An excerpt weighted towards active compounds, which were near 18% of everything screened.
LDHA inh: blocks human lactate dehydrogenase A; hit rate 0.15% among 480,000; P00338; purified LDHA, NADH/diaphorase-resazurin fluorescence; active compounds read low; activity change, % (values are at about 110 or 230 µM); in the data active = activity change below about -30%; inconclusive = mostly about -25% to -30%;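 note: plate controls were DMSO wells for no effect and wells without enzyme for full effect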
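Human LDH5 at 2 nM final in Tris HCl pH 7.4 with 0.06 mM NADH and 0.2 mM pyruvate, reacted 5 minutes at room temperature. Remaining NADH coupled via diaphorase/resazurin; resorufin fluorescence read at 0 and 20 minutes, normalized to enzyme-free and DMSO wells.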
DT40 TDP1 CPT: growth inhibition of DT40 Tdp1-/-;hTDP1 cells with camptothecin (screen for TDP1 inhibitors) | hit rate 12% among 420,000 | chicken DT40 Tdp1-/-;hTDP1 cells + 20 nM CPT, ATP luminescence, 48 h | Potency, µM (titrated, usually from 46.2 µM), for inactives: at the highest dose activity change, negative = growth inhibition, hits mostly inhibitors; note: potency is the fitted concentration of half-maximal effect; nearly all actives have a fitted effect of over 55% in size
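Chicken DT40 Tdp1-/- cells complemented with human TDP1, 400 cells/well, exposed to compounds plus 20 nM camptothecin for at least 48 h at 37 C; viability read as ATP content by CellTiter-Glo luminescence.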
TDP1 cell noCPT: qHTS for Inhibitors of human tyrosyl-DNA phosphodiesterase 1 (TDP1): qHTS in cells in absence of CPT | DT40 Tdp1-/- hTDP1 cells, no CPT, ATP luminescence, 48 h | Potency, µM (top dose mostly 46.2 µM), for the others: at the highest dose activity change, negative = growth inhibition, actives largely listed as inhibitors | hit rate 15% among 420,000 | AID 686978, 2013; note: potency is the fitted concentration of half-maximal effect; nearly all actives have a fitted effect of over 55% in size
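Growth of hTDP1-complemented DT40 Tdp1-knockout cells is measured by ATP luminescence after at least 48 hr compound exposure at 37 °C, with DMSO substituting for the 20 nM CPT used in the parallel screen.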
VP16 counter: counter-screen for ROR gamma inhibitors: Gal4-VP16 reporter; Drosophila S2 Gal4-VP16 UAS-luciferase, luminescence, 20 h; Potency, µM (highest dose often 53.6 µM), for the others: at the highest dose activity, negative = inhibition, most hits filed as inhibitors; hit rate 3.5% among 310,000; AID 2546;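 note: Gal4-VP16 expression switched on by copper sulfate through the metallothionein promoter; potency is the fitted concentration of half-maximal effect; nearly all actives have a fitted effect of over 50% in size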
RORg inh: ROR gamma (mouse) transcription inhibition | Drosophila S2 Gal4-RORgamma UAS-luciferase reporter, 20 h | Potency, µM (titrated, usually from 53.6 µM), inactives show top-dose activity change, negative = inhibition, most hits filed as inhibitors | hit rate 5.4% among 310,000; note: potency is the fitted concentration of half-maximal effect; nearly all actives have a fitted effect of over 60% in size
Target sequence (P51450 whole entry, looked up, the tested form may be a part): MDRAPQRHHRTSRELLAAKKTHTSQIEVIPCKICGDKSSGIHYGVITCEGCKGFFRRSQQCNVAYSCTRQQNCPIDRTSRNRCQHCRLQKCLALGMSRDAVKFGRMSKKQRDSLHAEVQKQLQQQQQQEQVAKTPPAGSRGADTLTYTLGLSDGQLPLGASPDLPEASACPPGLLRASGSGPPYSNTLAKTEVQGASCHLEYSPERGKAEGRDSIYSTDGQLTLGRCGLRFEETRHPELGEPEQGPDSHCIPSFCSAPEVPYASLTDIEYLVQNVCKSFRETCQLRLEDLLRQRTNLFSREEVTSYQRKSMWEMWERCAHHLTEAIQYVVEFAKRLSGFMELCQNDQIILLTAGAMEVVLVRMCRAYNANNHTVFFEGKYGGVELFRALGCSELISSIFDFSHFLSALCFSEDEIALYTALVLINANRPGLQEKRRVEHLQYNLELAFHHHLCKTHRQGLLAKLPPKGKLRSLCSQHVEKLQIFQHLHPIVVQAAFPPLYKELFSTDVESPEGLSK
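Schneider cells (Drosophila), stable Gal4 DBD–ROR gamma + UAS-luc; 1 hr cmpd preincubation; Cu2+ induction 700 uM final; 20 hr ambient; luminescence.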
IL1B secr inh: blocks inflammasome-driven IL-1 beta release. THP-1 LPS/ATP IL-1B secretion, AlphaLISA, 16 h; active compounds read low. activity change, % at 57.5 µM. hit rate 4.7% among 360,000. AID 743279; in the data active = activity change below about -50%; inconclusive = mostly about -30% to -49%
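Secreted IL-1B measured by AlphaLISA bead assay after 16 h compound exposure of THP-1 cells; compounds (final up to 57.5 uM) added 1 h before LPS (250 ng/mL) and ATP (1.25 mM) stimulation; lower signal means less secretion.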
An asterisk follows results filed as active; ? = inconclusive; . = no result shown; [ ] = dose if it differs, or a comment. Unless noted, calls come from the whole dose curve; as a rule, active = well fitted curve in the direction sought with a large enough effect; inconclusive = small, poorly fitted or top-dose-only effect, or another doubt; inactive = no such curve, though single readings can be large; an effect the other way counts as inactive or inconclusive. Unless noted, % is set by controls: 0 for no effect and ±100 for the full control effect.

SMILES	LDHA inh	DT40 TDP1 CPT	TDP1 cell noCPT	VP16 counter	RORg inh	IL1B secr inh
CN(C)C(=O)CN1CCCN(Cc2nc3ccccc3o2)CC1	7	.	.	.	.	.
CCOC(=O)C(c1ccccc1)C(C(=O)OCC)c1ccccc1 (stereo unspecified)	2	.	.	.	.	.
O=C(NN1CCOCC1)c1ccn(COc2c(Cl)cccc2Cl)n1	-4	.	.	.	.	.
CC(C)OCCCn1c(-c2ccco2)nc2nc3ccccc3nc21	13	?	23µM*	0%[0.365 µM]	1%	-17
Cn1c(=O)c2c(nc(NCCc3ccccc3)n2CC(=O)O)n(C)c1=O	3	.	.	.	.	.
Cc1ccc(OCCCCCN2CCOCC2)cc1	-3	-4%	-6%	12%	?	-1
CCOc1ccccc1C=C1SC(=S)N(CC)C1=O	-3	-5%	-19%	.	.	1
CC(=O)c1c(C)[nH]c(C(=O)Nc2ccccc2N2CCOCC2)c1C	-7	?	?	-2%	-28%	20
Cc1ccc(C(N)=O)c(OCc2coc(-c3ccc(F)cc3)n2)c1	-1	.	.	.	.	.
O=[N+]([O-])c1nn(-c2ccc3c(c2)OCCO3)n(O)c1=NCCC1=CCCCC1	-5	-26%	-27%	?	-21%	-3
Cc1ccc(-c2ocnc2C(=O)NCCc2cccc(C)c2)cc1	0	.	.	.	.	.
CCOC(=O)[C@]12CCCC=C1N(Cc1ccc3c(c1)OCO3)C(=O)[C@H](CC(=O)NCCCCc1ccccc1)C2	0	?	21µM*	.	.	-63*
COc1ccc(CS(=O)(=O)/C(Cl)=C(/Cl)C(=O)Nc2ccc(OC)nc2)cc1	-4	0.58µM*	0.58µM*	3.2µM*	5µM*	-120*
CC(C)(C)n1nnnc1C(c1cc2ccccc2o1)N1CCCC1 (stereo unspecified)	1	-13%	-29%	.	.	23
COc1ccc(NC(=O)CC2C(=O)N(c3ccc(C)cc3)C(=O)N2CCc2ccccc2)cc1 (stereo unspecified)	1	15µM*	15µM*	.	.	.
CCN(CC)CCn1c2ccc(F)cc2c2nc(C)sc21	-2	-13%	-28%	-2%	1%	?
CC(=O)Nc1cc(-c2cccc(NS(C)(=O)=O)c2)cn2c(-c3cccc(C(C)=O)c3)cnc12	0	16µM*	18µM*	.	.	64
COc1cc(C2C(=O)N(C3CCCCCC3)CC(=O)N2Cc2ccccc2)ccc1OC(C)C (stereo unspecified)	-4	?	23µM*	.	.	.
CC(=O)Nc1ccc(C(=O)OCC(=O)N(C)C2CCCCC2)cc1	-3	24%	-3%	-10%	5%	3
Cc1ccc(-n2cc(C(=O)c3ccccc3O)cn2)cc1	-3	-22%	?	?	11µM*	-3
Cc1cccc(-c2nc(C#N)c(NCC(C)C)o2)c1	15	.	.	.	.	.
CCOc1ccc2oc(=O)cc(-c3cc4cccc(OC)c4o3)c2c1	5	.	.	.	.	.
O=C(c1cccc(C(F)(F)F)c1)N1CCN(C/C=C/c2ccccc2)CC1	10	.	.	.	.	.
Cc1cccc(NC(=S)NCc2ccccc2)c1C	-4	-29%	-28%	5.6µM*	4µM*	-19
Cc1cccn2c(=O)c(C(=O)NCCCN3CCCCC3C)c(O)nc12 (stereo unspecified)	3	6%	9%	-7%	-19%	-19
SMILES	LDHA inh	DT40 TDP1 CPT	TDP1 cell noCPT	VP16 counter	RORg inh	IL1B secr inh
COc1cccc(C(C)NC(=O)Nc2cccc(C(F)(F)F)c2)c1 (stereo unspecified)	-5	21µM*	10µM*	35µM*	?	6
COc1ccc(C2N(S(=O)(=O)c3ccc(C)cc3)CCN2S(=O)(=O)c2ccc(C)cc2)cc1	0	?	?	13%	-69%	0
COc1cccc(CN2C(=O)C3(SCC(=O)N3c3ccc(C)c(Cl)c3)c3ccccc32)c1 (stereo unspecified)	-7	.	.	.	.	.
CCCNc1nc2ccccc2nc1C(=O)Nc1ccc(C(=O)OCC)cc1	5	.	.	.	.	.
OC(c1ccccc1)(c1ccccc1)C1CCN(CCCOc2cccc(OC(F)(F)F)c2)CC1	4	16µM*	16µM*	.	.	-51*
C=CCNS(=O)(=O)c1cccc(C(=O)Nc2ccc(N3CCCCC3)c3ccncc23)c1	41	.	.	.	.	.
CCc1nc2c(OCc3cccc(OC)c3)cccn2c1N(C)C(=O)c1ccc(OC)cc1	-4	?	16µM*	.	.	-30
O=C(Nc1nnc(-c2ccco2)o1)c1ccc([N+](=O)[O-])s1	-9	8.2µM*	9.2µM*	2.8µM*	0.89µM*	1
CC(=O)c1cccc(Nc2cc(C)nc3ccc(C)cc23)c1	1	?	?	?	3%	-6
CCC1CN(C(=O)N2CCC(C(=O)NCCc3ccc(C)cc3)CC2)c2ccccc2O1 (stereo unspecified)	-3	?	21µM*	.	.	.
Clc1cccc(-c2nc(NCCCN3CCOCC3)c3ccccc3n2)c1	-3	?	23µM*	?	?	?
Cc1ccc(C(C(=O)NC2CCCC2)N(C(=O)Cc2cccs2)c2ccc(C)c(C)c2)o1 (stereo unspecified)	0	?	22µM*	0%	2%	-74*
CC(C)(C)c1ccc(C(=O)N2CCC2(C)C(=O)Nc2cccc3ncccc23)cc1 (stereo unspecified)	-8	23µM*	21µM*	.	.	20
Cc1cc(/C=C2\SC(N)=NC2=O)c(C)n1-c1ccccc1	0	?	?	-22%	-10%	-3
Cc1nc2cc(-c3cccc(Cl)c3)nn2c(N2CCN(C(=O)c3ccco3)CC2)c1C	.	.	.	6%	12%	.
CC1(C(=O)NCC(F)(F)F)CCN1C(=O)C1(c2ccccc2)CC1 (stereo unspecified)	-2	-60%	-17%	.	.	-15
CCCNC(=O)C1(C)CCCN(Cc2ccc(-c3ccccn3)cc2)C1 (stereo unspecified)	-8	16µM*	13µM*	.	.	-14
CCOC(=O)c1sc(NC(=O)CSC(=S)N2CCN(C)CC2)nc1C	5	26µM*	18µM*	-3%	-20%	?
COc1cc2c(cc1OC)C(C)N(C(=O)C(NC(=O)c1ccccc1)C(C)C)CC2 (stereo unspecified)	-2	?	?	-3%	-13%	39
CC(=O)NCCNC(=S)Nc1ccc(F)cc1	7	.	.	.	.	.
Cc1cc(F)ccc1C(O)c1ncc(-c2cccc(OCc3ccccc3)c2)[nH]1 (stereo unspecified)	-7	?	16µM*	.	.	-14
Cc1ccc(CNC(=O)c2c(Nc3c(C)cccc3C)sc(C(=O)c3ccccc3)c2N)cc1	3	8.2µM*	15µM*	.	.	.
COc1ccc(OC)c(NC(=O)CSc2n[nH]c(-c3ccccc3Cl)n2)c1	6	10µM*	?	.	.	.
COc1ccccc1C1CC(=O)NC(C)=C1C(=O)OC1CCCCCC1 (stereo unspecified)	-3	21µM*	13µM*	.	.	.
O=C(c1ccoc1)N1CCN(c2cc(-c3cccc(F)c3)nc3cc(-c4cccc(Cl)c4)nn23)CC1	2	7.3µM*	4.6µM*	.	.	25
